Test results as given in PubChem BioAssay.
“And” between values parts separate entries of the source, which are not always exact repeats. Equal values may be shown once. Unmarked numbers belong to inactive results. The source made the active and inactive calls. Cut-off read from the data, not from the text of the source, unless noted: active = inhibition above about 25%; inactive = the rest.

target: Nuclear receptor coactivator 1 (Homo sapiens) (UniProt Q15788); assay: SRC1 coactivator transcriptional activity inhibitors, confirmation, cell-based, luminescence, quadruplicate (AID 588820;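 active = mean inhibition above 46.68%, the untreated control wells mean plus 3 SD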;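 note: 0% = DMSO wells and 100% = gossypol 36 µM treated wells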); conditions: HEK293 GAL4-SRC1 luciferase reporter, at 3.6 µM, hits give high values
Sequence (Q15788 whole entry, looked up, the tested form may be a part): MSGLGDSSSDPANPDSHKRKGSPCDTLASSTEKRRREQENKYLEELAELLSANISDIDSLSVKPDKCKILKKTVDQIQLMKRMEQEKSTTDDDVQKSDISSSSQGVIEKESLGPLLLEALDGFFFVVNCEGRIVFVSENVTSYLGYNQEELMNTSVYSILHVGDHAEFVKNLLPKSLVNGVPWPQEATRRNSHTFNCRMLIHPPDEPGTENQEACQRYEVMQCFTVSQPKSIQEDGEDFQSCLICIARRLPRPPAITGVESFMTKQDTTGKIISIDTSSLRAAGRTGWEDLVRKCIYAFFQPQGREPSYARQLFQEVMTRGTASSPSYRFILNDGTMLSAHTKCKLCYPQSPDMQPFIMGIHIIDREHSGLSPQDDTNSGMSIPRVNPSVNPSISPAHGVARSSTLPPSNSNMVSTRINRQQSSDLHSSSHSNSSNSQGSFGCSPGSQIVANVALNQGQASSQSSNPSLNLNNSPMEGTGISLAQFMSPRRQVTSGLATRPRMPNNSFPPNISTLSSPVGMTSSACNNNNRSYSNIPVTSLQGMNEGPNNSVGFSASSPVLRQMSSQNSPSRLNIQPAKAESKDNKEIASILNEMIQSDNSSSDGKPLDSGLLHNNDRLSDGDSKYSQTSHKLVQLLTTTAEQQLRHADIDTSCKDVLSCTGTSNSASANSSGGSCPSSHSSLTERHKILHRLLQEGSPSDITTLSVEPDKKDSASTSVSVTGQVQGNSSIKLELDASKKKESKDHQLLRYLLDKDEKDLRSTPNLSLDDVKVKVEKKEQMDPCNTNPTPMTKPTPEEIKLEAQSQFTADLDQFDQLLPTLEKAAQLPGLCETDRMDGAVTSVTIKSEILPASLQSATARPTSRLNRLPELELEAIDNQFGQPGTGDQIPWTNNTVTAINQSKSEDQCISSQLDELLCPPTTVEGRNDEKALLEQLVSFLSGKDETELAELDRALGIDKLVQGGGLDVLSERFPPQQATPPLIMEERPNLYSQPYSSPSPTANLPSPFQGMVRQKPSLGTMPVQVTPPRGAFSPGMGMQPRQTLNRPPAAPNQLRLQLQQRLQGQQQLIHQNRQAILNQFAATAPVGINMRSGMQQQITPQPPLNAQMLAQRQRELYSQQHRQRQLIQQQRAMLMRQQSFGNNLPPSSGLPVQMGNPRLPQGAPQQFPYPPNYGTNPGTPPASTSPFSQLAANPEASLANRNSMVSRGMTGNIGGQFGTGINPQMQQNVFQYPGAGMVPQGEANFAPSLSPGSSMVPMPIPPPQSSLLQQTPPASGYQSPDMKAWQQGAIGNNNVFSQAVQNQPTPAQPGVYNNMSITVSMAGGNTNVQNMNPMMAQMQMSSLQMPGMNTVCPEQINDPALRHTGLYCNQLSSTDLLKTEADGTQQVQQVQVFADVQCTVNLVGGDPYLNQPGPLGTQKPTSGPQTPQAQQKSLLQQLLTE

| Compound | inhibition |
| --- | --- |
| O=C(Nc1ccc(N2CCN(C(=O)c3ccco3)CC2)c(Cl)c1)c1cc2ccccc2o1 | -30.1% |
| O=C(CCl)Nc1ccc(Oc2cnc3ccccc3n2)cc1 | 4.66% |
| CCn1c(Oc2cccc(Br)c2)nc2c1c(=O)n(C)c(=O)n2C | 15.8% |
| CCn1ccnc1CN(C)Cc1cn[nH]c1-c1ccc(F)cc1F | 30.6% |
| O=C1CCC2S/C(=C/Nc3ccc(C(F)(F)F)cc3)C(=O)N12 (stereo not drawn) | 15.1% |
| Cc1ccc(Oc2ccc(C(=O)NCc3ccncc3)cc2)cc1 | 2.24% |
| Cc1ccc(-c2cc(C(=O)NCCCN3CCOCC3)no2)cc1 | 8.12% |
| Cc1sc2ncnc(NC3CCN(Cc4ccccc4)CC3)c2c1C | -6.93% |
| Cc1ncc(CO)c(/C=N/Nc2ccc(C(F)(F)F)cn2)c1O | 11.6% |
| COc1cccc(N2CCN(c3c(C#N)c(C(F)(F)F)nn3C)CC2)c1 | 48.8% (active) |
| CC(=O)Nc1ccc(OCC(=O)Nc2ccc(Cl)c(S(=O)(=O)N3CCOCC3)c2)cc1 | -7.7% |
| c1cn(-c2ncnc3sc4c(c23)CCCC4)cn1 | 11.4% |
| Cc1ccc(C(=O)C(C(=O)/C=C/c2ccccc2)=C2SCCCS2)cc1 | 44.4% |
| CC(C)CCNC(=O)c1sc2ccc(S(=O)(=O)N3CCCCC3)cc2c1N | 13.5% |
| CCOC(=O)C1CCN(C(=O)c2ccc(OCC(=O)Nc3cccc(C(F)(F)F)c3)c(OC)c2)CC1 | 4.29% |
| CC1CCN(c2ccc(-c3cccc(NC(=O)C(F)(F)F)c3)nn2)CC1 | -55.7% |
| CC(C)(C)c1cc(/C=N/O)cc(C(C)(C)C)c1O | 33.6% |
| C=C1C(=O)C23C(O)C1CCC2C12COC3(O)C(O)C1C(C)(C)CCC2O (stereo not drawn) | -16% |
| NC(=S)NN=Cc1ccc(OC(=O)COc2cc(Cl)c(Cl)cc2Cl)cn1 | 23.4% |
| COc1ccc(CNc2ncc(-c3ccc(F)cc3)n2C)c2ccccc12 | 41.3% |

| Compound | inhibition |
| --- | --- |
| O=C1c2c(O)ccc(O)c2C(=O)c2c(NCCNCCO)ccc(NCCNCCO)c21 | -142% and -11.9% |
| O=C(Nc1ccc(OCc2ccccc2Cl)cc1)c1cccnc1 | -2.33% |
| COc1ccc(S(=O)(=O)N2CCOCC2)cc1NC(=O)CCNC(=O)c1ccc(Br)cc1 | 64.3% (active) |
| c1ccc2c(-c3cccc4nccn34)cncc2c1 | 33.6% |
| Cc1cc(Nc2cccc(Cl)c2)nc(NCc2ccccc2)n1 | -6.91% |
| CN(C)S(=O)(=O)N1CCC(Oc2cccc(C(=O)NC3CCCCC3)c2)CC1 | -42% |
| CN(C)CCNC(=O)c1ccc(Cl)c2cc3ccccc3nc12 | 14.8% |
| Cc1noc(/C=C/c2ccco2)c1S(=O)(=O)N1CCC(C(=O)Nc2ccc(Cl)cn2)CC1 | 16.8% |
| CN(c1ccc(C(=O)N2CCN(Cc3ccc4c(c3)OCO4)CC2)cc1)S(=O)(=O)c1ccccc1 | 14.7% |
| COc1ccc(-c2noc(CCCCC(=O)N3CCN(c4cc(C)ccc4C)CC3)n2)cc1 | -26% |
| Cc1ccc(-c2nnc(SCC(=O)Nc3ccccc3F)o2)cc1 | -8.02% |
| COCCNC(=O)c1c[nH]c2ccc(S(=O)(=O)N3CCc4ccccc43)cc2c1=O | 43.8% |
| COc1ccc(CCNc2c(C)c(C)nc3ncnn23)cc1 | -13.9% |
| C=C1C(=O)C23CCC4C(C)(C(=O)OC)CCCC4(C)C2CCC1(O)C3 (stereo not drawn) | -0.73% |
| COc1cccc2c1C(=O)c1c(O)c3c(c(O)c1C2=O)CC(O)(C(C)=O)CC3OC1CC(O)C(O)C(C)O1 (stereo not drawn) | -3.87% |
| Cc1cc(NC(=O)Cc2ccccc2)c2ccccc2n1 | 11.1% |
| O=C(Nc1ccc2c(c1)OCCO2)c1[nH]c(C(F)(F)F)nc1-c1ccccc1 | -3.74% |
| O=S(=O)(Nc1ccc2c(c1)OCCO2)c1cccc2nsnc12 | 7.42% |
| COc1ccc2c(=O)cc(-c3ccncc3)oc2c1OC | 43.9% |

test system: not listed separately; assay: VP16 transactivation inhibitors, counter-screen for SRC1 inhibitor project, cell-based, luminescence, high throughput (AID 588824); conditions: cell-based VP16 transactivation luciferase luminescence; at 3.6 µM; hits give high values

| Compound | inhibition |
| --- | --- |
| O=C(Nc1ccc(N2CCN(C(=O)c3ccco3)CC2)c(Cl)c1)c1cc2ccccc2o1 | 6.89% |
| O=C(CCl)Nc1ccc(Oc2cnc3ccccc3n2)cc1 | 2.08% |
| CCn1c(Oc2cccc(Br)c2)nc2c1c(=O)n(C)c(=O)n2C | 12.3% |
| CCn1ccnc1CN(C)Cc1cn[nH]c1-c1ccc(F)cc1F | 15.7% |
| O=C1CCC2S/C(=C/Nc3ccc(C(F)(F)F)cc3)C(=O)N12 (stereo not drawn) | 6.56% |
| Cc1ccc(Oc2ccc(C(=O)NCc3ccncc3)cc2)cc1 | 23.4% |
| Cc1ccc(-c2cc(C(=O)NCCCN3CCOCC3)no2)cc1 | -4.18% |
| Cc1sc2ncnc(NC3CCN(Cc4ccccc4)CC3)c2c1C | 23.8% |
| Cc1ncc(CO)c(/C=N/Nc2ccc(C(F)(F)F)cn2)c1O | 18.7% |
| COc1cccc(N2CCN(c3c(C#N)c(C(F)(F)F)nn3C)CC2)c1 | 32.2% (active) |
| CC(=O)Nc1ccc(OCC(=O)Nc2ccc(Cl)c(S(=O)(=O)N3CCOCC3)c2)cc1 | 27.7% (active) |
| c1cn(-c2ncnc3sc4c(c23)CCCC4)cn1 | 7.19% |
| Cc1ccc(C(=O)C(C(=O)/C=C/c2ccccc2)=C2SCCCS2)cc1 | 34.3% (active) |
| CC(C)CCNC(=O)c1sc2ccc(S(=O)(=O)N3CCCCC3)cc2c1N | 13.8% |
| CCOC(=O)C1CCN(C(=O)c2ccc(OCC(=O)Nc3cccc(C(F)(F)F)c3)c(OC)c2)CC1 | 35.4% (active) |
| CC1CCN(c2ccc(-c3cccc(NC(=O)C(F)(F)F)c3)nn2)CC1 | -29.6% |
| CC(C)(C)c1cc(/C=N/O)cc(C(C)(C)C)c1O | 26.5% (active) |
| C=C1C(=O)C23C(O)C1CCC2C12COC3(O)C(O)C1C(C)(C)CCC2O (stereo not drawn) | -9.14% |
| NC(=S)NN=Cc1ccc(OC(=O)COc2cc(Cl)c(Cl)cc2Cl)cn1 | 18.9% |
| COc1ccc(CNc2ncc(-c3ccc(F)cc3)n2C)c2ccccc12 | -14.1% |

| Compound | inhibition |
| --- | --- |
| O=C1c2c(O)ccc(O)c2C(=O)c2c(NCCNCCO)ccc(NCCNCCO)c21 | 20.7% and 0.91% |
| O=C(Nc1ccc(OCc2ccccc2Cl)cc1)c1cccnc1 | -5.23% |
| COc1ccc(S(=O)(=O)N2CCOCC2)cc1NC(=O)CCNC(=O)c1ccc(Br)cc1 | 61.1% (active) |
| c1ccc2c(-c3cccc4nccn34)cncc2c1 | 30.7% (active) |
| Cc1cc(Nc2cccc(Cl)c2)nc(NCc2ccccc2)n1 | 12.4% |
| CN(C)S(=O)(=O)N1CCC(Oc2cccc(C(=O)NC3CCCCC3)c2)CC1 | 22% |
| CN(C)CCNC(=O)c1ccc(Cl)c2cc3ccccc3nc12 | 29.6% (active) |
| Cc1noc(/C=C/c2ccco2)c1S(=O)(=O)N1CCC(C(=O)Nc2ccc(Cl)cn2)CC1 | 24.4% |
| CN(c1ccc(C(=O)N2CCN(Cc3ccc4c(c3)OCO4)CC2)cc1)S(=O)(=O)c1ccccc1 | 23% |
| COc1ccc(-c2noc(CCCCC(=O)N3CCN(c4cc(C)ccc4C)CC3)n2)cc1 | 32.4% (active) |
| Cc1ccc(-c2nnc(SCC(=O)Nc3ccccc3F)o2)cc1 | 26.2% (active) |
| COCCNC(=O)c1c[nH]c2ccc(S(=O)(=O)N3CCc4ccccc43)cc2c1=O | 29.5% (active) |
| COc1ccc(CCNc2c(C)c(C)nc3ncnn23)cc1 | 29.1% (active) |
| C=C1C(=O)C23CCC4C(C)(C(=O)OC)CCCC4(C)C2CCC1(O)C3 (stereo not drawn) | 53.7% (active) |
| COc1cccc2c1C(=O)c1c(O)c3c(c(O)c1C2=O)CC(O)(C(C)=O)CC3OC1CC(O)C(O)C(C)O1 (stereo not drawn) | 16.4% |
| Cc1cc(NC(=O)Cc2ccccc2)c2ccccc2n1 | 36.5% (active) |
| O=C(Nc1ccc2c(c1)OCCO2)c1[nH]c(C(F)(F)F)nc1-c1ccccc1 | -15.6% |
| O=S(=O)(Nc1ccc2c(c1)OCCO2)c1cccc2nsnc12 | -8.28% |
| COc1ccc2c(=O)cc(-c3ccncc3)oc2c1OC | 19.3% |
